Laboratory results published in article PMC7862700, “An all-to-all approach to the identification of sequence-specific readers for epigenetic DNA modifications on cytosine”.

Legend:
Experiment in all cases: DAPPL (digital affinity profiling via proximity ligation, sequencing); 10 mM Tris-HCl pH 7.5, 50 mM NaCl, 1 mM DTT, 4% glycerol, room temperature, 30 min; GST-TFs on glutathione beads, 16-mer random dsDNA library, 0.1% formaldehyde crosslink after washing; high values mean tight binding
Conditions in all cases: protein: recombinant; tags: N-terminal GST; dsDNA, one strand shown
[1] = target: T1, ETV2 (Homo sapiens, UniProt O00321 1-342)
T1 sequence: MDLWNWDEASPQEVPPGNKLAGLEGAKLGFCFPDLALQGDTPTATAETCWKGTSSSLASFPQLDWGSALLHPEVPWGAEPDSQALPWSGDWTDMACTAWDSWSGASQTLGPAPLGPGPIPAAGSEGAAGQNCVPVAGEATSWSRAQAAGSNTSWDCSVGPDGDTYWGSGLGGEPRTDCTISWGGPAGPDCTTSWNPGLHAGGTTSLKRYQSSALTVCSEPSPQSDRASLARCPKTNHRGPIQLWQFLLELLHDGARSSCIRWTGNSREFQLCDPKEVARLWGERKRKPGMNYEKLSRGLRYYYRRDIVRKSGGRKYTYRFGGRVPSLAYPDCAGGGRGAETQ
Method in brief: (§1)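 The binding signal reported is, for every hexamer, its read frequency for a factor over its read frequency for the tag-only sample. Reads came from pools of yeast-expressed, GST-fused human transcription factors on glutathione beads, barcoded with DNA and mixed with that sample, which were incubated with 200 nmole of a random double-stranded 16-mer DNA library in Tris/NaCl/DTT/glycerol buffer at room temperature for 30 min. After washing, the pools were crosslinked with 0.1% formaldehyde, proximity-ligated with BsaI/T4 ligase for 1 h at 37 °C, PCR-amplified and sequenced on an Illumina NextSeq500.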

[2] = target: T2, ELF3 (Homo sapiens, UniProt P78545 1-371)
T2 sequence: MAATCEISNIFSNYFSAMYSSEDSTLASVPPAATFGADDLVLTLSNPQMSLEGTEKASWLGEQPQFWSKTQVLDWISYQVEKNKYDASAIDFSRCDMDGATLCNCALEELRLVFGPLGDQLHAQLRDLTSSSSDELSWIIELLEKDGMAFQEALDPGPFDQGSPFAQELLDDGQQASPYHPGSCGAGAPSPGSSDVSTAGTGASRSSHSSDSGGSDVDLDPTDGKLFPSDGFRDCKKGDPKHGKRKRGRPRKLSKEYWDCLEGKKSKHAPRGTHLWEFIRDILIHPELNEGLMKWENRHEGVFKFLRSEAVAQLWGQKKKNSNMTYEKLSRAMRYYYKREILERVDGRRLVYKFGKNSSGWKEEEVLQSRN
Method in brief: as §1

[3] = target: ETV1 (Homo sapiens, UniProt P50549 1-477)
Chain of ETV1 (P50549 whole entry): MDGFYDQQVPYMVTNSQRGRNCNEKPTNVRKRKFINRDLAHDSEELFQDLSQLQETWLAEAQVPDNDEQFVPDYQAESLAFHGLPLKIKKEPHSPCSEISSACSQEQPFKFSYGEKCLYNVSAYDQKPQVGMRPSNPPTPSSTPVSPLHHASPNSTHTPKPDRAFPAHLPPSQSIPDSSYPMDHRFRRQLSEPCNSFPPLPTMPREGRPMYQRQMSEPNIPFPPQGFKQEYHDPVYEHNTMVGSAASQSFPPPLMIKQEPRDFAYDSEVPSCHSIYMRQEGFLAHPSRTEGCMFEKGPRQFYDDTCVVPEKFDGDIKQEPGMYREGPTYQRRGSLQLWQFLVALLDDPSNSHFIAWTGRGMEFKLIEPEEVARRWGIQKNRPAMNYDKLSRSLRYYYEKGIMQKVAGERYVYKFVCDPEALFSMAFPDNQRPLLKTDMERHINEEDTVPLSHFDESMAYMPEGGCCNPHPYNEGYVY
Method in brief: as §1

[4] = target: T3, ERF (Homo sapiens, UniProt P50548 1-548)
T3 sequence: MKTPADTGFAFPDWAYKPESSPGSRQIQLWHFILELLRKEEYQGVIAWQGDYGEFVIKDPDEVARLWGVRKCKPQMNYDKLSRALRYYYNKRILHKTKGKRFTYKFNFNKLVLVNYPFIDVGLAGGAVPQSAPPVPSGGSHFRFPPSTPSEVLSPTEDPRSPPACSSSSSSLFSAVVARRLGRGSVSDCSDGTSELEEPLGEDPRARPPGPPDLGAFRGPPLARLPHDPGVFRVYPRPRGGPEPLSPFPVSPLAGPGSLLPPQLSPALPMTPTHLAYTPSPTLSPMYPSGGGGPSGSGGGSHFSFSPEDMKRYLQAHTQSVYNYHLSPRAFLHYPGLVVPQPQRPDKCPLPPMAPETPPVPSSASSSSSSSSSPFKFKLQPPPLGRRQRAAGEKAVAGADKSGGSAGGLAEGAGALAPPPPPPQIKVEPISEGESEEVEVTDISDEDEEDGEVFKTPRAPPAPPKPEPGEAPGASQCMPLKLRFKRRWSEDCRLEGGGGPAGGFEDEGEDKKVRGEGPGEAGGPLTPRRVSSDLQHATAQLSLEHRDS
Method in brief: as §1

[5] = target: T4, ETV3L (Homo sapiens, UniProt Q6ZN32 1-361)
T4 sequence: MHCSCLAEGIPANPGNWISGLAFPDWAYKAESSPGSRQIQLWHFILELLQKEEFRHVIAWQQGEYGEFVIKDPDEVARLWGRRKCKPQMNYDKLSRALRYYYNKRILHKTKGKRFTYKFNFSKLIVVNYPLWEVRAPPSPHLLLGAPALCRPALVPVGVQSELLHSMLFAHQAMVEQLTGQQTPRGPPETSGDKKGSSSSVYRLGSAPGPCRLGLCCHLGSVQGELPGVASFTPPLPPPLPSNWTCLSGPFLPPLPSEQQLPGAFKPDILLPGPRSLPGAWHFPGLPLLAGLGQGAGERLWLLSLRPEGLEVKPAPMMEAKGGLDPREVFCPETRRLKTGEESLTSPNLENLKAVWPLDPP
Method in brief: as §1

[6] = target: T5, ETS2 (Homo sapiens, UniProt P15036 1-469)
T5 sequence: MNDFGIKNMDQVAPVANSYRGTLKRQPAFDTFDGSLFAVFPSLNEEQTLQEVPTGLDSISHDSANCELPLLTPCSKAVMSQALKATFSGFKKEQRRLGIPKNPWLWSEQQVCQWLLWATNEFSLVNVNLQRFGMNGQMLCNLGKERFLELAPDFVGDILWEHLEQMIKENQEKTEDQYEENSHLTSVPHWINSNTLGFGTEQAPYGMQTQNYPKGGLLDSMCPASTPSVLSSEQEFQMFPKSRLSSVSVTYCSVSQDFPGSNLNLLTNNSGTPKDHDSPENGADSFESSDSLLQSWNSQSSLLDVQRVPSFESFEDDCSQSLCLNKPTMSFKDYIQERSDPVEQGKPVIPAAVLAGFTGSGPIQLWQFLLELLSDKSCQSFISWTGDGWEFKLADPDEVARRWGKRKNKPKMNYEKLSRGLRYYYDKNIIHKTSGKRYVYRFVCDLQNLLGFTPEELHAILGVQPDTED
Method in brief: as §1

[7] = target: T6, SPDEF (Homo sapiens, UniProt O95238 1-335)
T6 sequence: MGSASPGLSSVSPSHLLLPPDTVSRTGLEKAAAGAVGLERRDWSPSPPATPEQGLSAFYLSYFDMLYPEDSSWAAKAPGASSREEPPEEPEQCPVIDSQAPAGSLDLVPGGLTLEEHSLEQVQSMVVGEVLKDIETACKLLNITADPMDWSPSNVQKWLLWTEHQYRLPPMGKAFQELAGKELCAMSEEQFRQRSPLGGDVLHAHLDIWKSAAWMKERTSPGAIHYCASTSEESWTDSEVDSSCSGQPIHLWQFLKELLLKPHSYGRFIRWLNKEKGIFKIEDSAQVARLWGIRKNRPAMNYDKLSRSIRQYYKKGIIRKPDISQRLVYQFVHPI
Method in brief: as §1

[8] = target: T7, ETV7 (Homo sapiens, UniProt Q9Y603 1-341)
T7 sequence: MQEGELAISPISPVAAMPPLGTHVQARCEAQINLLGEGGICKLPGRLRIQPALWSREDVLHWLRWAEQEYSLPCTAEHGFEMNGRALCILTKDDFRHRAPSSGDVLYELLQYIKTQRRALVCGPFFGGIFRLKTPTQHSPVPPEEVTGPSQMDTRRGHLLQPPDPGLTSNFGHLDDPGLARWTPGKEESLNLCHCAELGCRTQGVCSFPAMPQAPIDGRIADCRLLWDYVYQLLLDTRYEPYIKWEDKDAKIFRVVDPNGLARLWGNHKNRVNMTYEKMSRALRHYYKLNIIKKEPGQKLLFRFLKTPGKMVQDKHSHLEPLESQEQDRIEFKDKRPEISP
Method in brief: as §1

[9] = target: T8, ETV3 (Homo sapiens, UniProt P41162-2 1-143)
T8 sequence: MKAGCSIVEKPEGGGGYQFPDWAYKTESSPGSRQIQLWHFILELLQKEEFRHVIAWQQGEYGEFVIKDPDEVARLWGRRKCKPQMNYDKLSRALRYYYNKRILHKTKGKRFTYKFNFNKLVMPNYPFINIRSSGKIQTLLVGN
Method in brief: as §1

[10] = target: ETV6 (Homo sapiens, UniProt P41212 1-452)
Chain of ETV6 (P41212 whole entry): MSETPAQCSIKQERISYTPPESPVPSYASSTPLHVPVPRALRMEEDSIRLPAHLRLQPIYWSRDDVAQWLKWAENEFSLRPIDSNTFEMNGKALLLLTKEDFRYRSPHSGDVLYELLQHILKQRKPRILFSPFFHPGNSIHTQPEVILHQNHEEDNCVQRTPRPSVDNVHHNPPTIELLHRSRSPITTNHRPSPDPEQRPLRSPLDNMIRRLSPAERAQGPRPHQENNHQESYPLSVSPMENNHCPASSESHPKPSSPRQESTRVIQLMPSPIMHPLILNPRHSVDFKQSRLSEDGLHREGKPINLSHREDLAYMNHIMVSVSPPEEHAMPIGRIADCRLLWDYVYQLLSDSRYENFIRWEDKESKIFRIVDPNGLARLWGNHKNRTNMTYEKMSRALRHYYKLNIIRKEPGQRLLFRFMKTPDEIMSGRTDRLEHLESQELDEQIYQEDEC
Method in brief: as §1

GTGCAT
binding signal [1]: 1.02 fold enrichment (6-mer frequency, TF over GST control)
binding signal [2]: 1.03 fold enrichment (6-mer frequency, TF over GST control)
binding signal [3]: 1.05 fold enrichment (6-mer frequency, TF over GST control)
binding signal [4]: 1.18 fold enrichment (6-mer frequency, TF over GST control)
binding signal [5]: 1.04 fold enrichment (6-mer frequency, TF over GST control)
binding signal [6]: 1.1 fold enrichment (6-mer frequency, TF over GST control)
binding signal [7]: 1.17 fold enrichment (6-mer frequency, TF over GST control)
binding signal [8]: 1.12 fold enrichment (6-mer frequency, TF over GST control)
binding signal [9]: 1 fold enrichment (6-mer frequency, TF over GST control)
binding signal [10]: 1.14 fold enrichment (6-mer frequency, TF over GST control)
